Source: PubChem BioAssay (National Center for Advancing Translational Sciences (NCATS))
BAZ2B inh: inhibitors of human BAZ2B bromodomain | Q9UIF8 | AlphaScreen BAZ2B-H3K14Ac peptide displacement | Potency, µM (titrated, usually from 114 µM), inactives show at the highest dose activity change, negative = inhibition, usual class: inhibitors | 360,000 tested, 4.4% active; also: % is scaled to controls: 0 for no effect and ±100 for the full control effect; nearly all actives have a fitted effect of over 60% in size
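Multi-concentration screen (max 110 uM) measuring displacement of acetylated histone H3 peptide from BAZ2B by AlphaScreen, using 50 nM protein, 50 nM peptide and 10 ug/mL streptavidin donor plus Ni-chelate acceptor beads.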
PLK1 PBD block: inhibitors of human PLK1 polo-box domain binding | Plk1 PBD binding of FITC phosphopeptide, fluorescence polarization | Potency, µM, for the others: max response, negative = inhibition, most hits filed as inhibitors | 360,000 tested, 2.8% active; also: series mostly up to about 57 µM; % is scaled to controls: 0 for no effect and ±100 for the full control effect; nearly all actives have a fitted effect of over 65% in size
HP1b chromo inh: HP1-beta chromodomain-methylated histone interaction inhibition; P83916; AlphaScreen HP1-beta / biotin-H3K9me3 peptide binding; Potency, µM (doses to about 114 µM), inactives show at the top dose activity change, negative = inhibition, actives largely listed as inhibitors; 390,000 tested, 0.56% active; also: nearly all actives have a fitted effect of over 70% in size
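Compound inhibition of the preformed complex between 50 nM HP1-beta and 50 nM biotinylated H3K9me3 peptide was read by AlphaScreen. Buffer was PBS pH 7.4 with 0.01% Tween-20. Incubations ran 30 min at room temperature, with 10 ug/mL donor/acceptor beads.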
JMJD2A Tudor inh: blocks the human JMJD2A Tudor domain. AlphaScreen JMJD2A-Tudor / H3K4me3 peptide binding. Potency, µM (top dose mostly 114 µM), inactives show top-dose activity change, negative = inhibition, actives largely listed as inhibitors. 390,000 tested, 4.4% active. O75164. AID 504339; also: % is scaled to controls: 0 for no effect and ±100 for the full control effect; nearly all actives have a fitted effect of over 50% in size
Target sequence (O75164 whole entry, looked up, the tested form may be a part): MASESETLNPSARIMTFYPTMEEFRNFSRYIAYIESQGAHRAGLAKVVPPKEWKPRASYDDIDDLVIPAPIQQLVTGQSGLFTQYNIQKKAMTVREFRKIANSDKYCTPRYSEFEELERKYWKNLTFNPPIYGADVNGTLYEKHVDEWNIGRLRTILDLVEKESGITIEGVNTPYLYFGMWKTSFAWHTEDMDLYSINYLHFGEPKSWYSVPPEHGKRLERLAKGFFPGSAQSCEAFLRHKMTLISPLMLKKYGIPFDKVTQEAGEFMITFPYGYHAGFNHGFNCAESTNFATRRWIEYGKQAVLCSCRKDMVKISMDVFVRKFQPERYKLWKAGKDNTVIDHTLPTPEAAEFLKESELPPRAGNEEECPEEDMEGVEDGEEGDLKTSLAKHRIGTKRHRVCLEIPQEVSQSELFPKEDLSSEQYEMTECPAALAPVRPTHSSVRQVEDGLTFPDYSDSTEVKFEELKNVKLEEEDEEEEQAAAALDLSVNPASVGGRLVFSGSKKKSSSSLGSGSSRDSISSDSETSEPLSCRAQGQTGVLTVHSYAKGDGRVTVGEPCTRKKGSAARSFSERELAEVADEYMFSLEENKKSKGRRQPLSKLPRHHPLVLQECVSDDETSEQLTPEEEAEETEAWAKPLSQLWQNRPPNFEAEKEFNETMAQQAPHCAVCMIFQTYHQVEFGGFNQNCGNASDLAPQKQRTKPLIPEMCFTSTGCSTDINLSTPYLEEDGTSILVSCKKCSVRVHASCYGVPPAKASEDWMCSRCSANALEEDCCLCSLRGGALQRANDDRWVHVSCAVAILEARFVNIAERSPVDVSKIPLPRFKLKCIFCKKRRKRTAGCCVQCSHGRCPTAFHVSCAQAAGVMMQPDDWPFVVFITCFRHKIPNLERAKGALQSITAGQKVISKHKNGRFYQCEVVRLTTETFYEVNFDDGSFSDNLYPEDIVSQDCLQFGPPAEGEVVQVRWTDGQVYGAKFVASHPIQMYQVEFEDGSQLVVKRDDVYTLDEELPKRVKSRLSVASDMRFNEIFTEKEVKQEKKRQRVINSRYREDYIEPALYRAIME
G9a block: G9a (human) methyltransferase inhibition; Q96KQ7; Potency, µM (titrated, usually from 102 µM), without a hit: at the highest dose activity, negative = inhibition, actives largely listed as inhibitors; G9a H3K9 monomethylation, AlphaScreen, 2 h; AID 504332; 350,000 tested, 8.8% active; also: % is scaled to controls: 0 for no effect and ±100 for the full control effect; nearly all actives have a fitted effect of over 75% in size
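Quantitative HTS format: methyltransferase activity on a biotin-tagged H3K9 peptide is measured by AlphaScreen, using a rabbit anti-monomethyl-H3K9 antibody with streptavidin donor and anti-IgG acceptor beads. Final levels are 20 nM enzyme, 500 nM peptide, 20 uM SAM; 2 h RT.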
ALOX12 inh: inhibitors of human 12S-lipoxygenase ALOX12; AID 1671190; purified 12hLO, xylenol orange hydroperoxide absorbance; Potency, µM (doses to about 108 µM), for inactives: at the top dose activity change, negative = inhibition, hits mostly inhibitors; 580,000 tested, 1.1% active; also: % is scaled to controls: 0 for no effect and ±100 for the full control effect
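Purified human 12hLO at 150 nM in 25 mM Hepes, 0.01% Triton X-100, pH 7.0, preincubated 15 min at room temperature with compound. Reaction started with 40 uM arachidonic acid, 30 min at room temperature. Hydroperoxide measured by Fe-xylenol orange, 573/405 nm absorbance ratio.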
Numbers without * were called inactive; [ ] = remark or other dose. Shown are actives, neighbours in structure and some others; about 9% of the full set was active somewhere. Calls follow the shape of the dose curve; as a rule, active = well fitted curve in the direction sought with a large enough effect; inconclusive = small, poorly fitted or top-dose-only effect, or another doubt; inactive = no such curve, though single readings can be large; an effect the other way counts as inactive or inconclusive. Potency is read from the fitted curve at half-maximal effect.

Results for CC(CNC(=O)CCc1nc2ccccc2[nH]1)N1CCCCC1 (configuration not stated) ?
ALOX12 inh: 14%

How did CCOC(=O)c1c(-c2ccc(F)cc2)csc1NC(=O)C1CCCO1 (configuration not stated) do in these assays?
BAZ2B inh: 8%; PLK1 PBD block: 27µM*; HP1b chromo inh: 4%; JMJD2A Tudor inh: 23%; G9a block: 20µM*; ALOX12 inh: -28%

How did COc1ccc(CN(C)CC(=O)NC(=O)Nc2ccccc2F)cc1 do in these assays?
BAZ2B inh: 3%; PLK1 PBD block: -6%; HP1b chromo inh: 67%; JMJD2A Tudor inh: -8%; G9a block: -47%[2.33 µM]; ALOX12 inh: 377%

How did Cn1cc(C=C2C(=O)OC3(CCCCC3)OC2=O)c2ccccc21 do in these assays?
BAZ2B inh: -15%; PLK1 PBD block: -13%; HP1b chromo inh: 27%; JMJD2A Tudor inh: -22%; ALOX12 inh: 0%

Results for N#C/C(=C/c1cccn1-c1cccc(C(=O)O)c1)c1ccc(F)cc1 ?
BAZ2B inh: 50µM*; PLK1 PBD block: -29%; HP1b chromo inh: -2%; JMJD2A Tudor inh: -35%; G9a block: inconclusive; ALOX12 inh: inconclusive

How did CNC(=S)N(CCc1c(C)[nH]c2ccc(C)cc12)Cc1cccnc1 do in these assays?
BAZ2B inh: inconclusive; PLK1 PBD block: 5%; HP1b chromo inh: 9%; JMJD2A Tudor inh: -28%; G9a block: 79µM*; ALOX12 inh: -27%

How did Cc1cc(CNC(=O)COc2ccc(C)c(C)c2)c2ccccc2n1 do in these assays?
BAZ2B inh: -2%; PLK1 PBD block: 2%; HP1b chromo inh: 35%; JMJD2A Tudor inh: -10%; G9a block: 11%; ALOX12 inh: 0%

What do the screens show for `O=C1/C(=C\c2cc(Br)cc(Br)c2O)SC(=S)N1Cc1ccccc1`?
BAZ2B inh: 10µM*; PLK1 PBD block: 9.5µM*; HP1b chromo inh: 32µM*; JMJD2A Tudor inh: 28µM*; G9a block: -10%[2.33 µM]

Results for C=CCOc1ccc(CN(C)CC(=O)Nc2ccccc2[N+](=O)[O-])cc1 ?
PLK1 PBD block: -4%; HP1b chromo inh: inconclusive; JMJD2A Tudor inh: 13µM*; G9a block: 14µM*; ALOX12 inh: 22%

Results for CCC1CCCCN1S(=O)(=O)c1ccc(C(=O)N(CCCN(C)C)c2nc3cc4c(cc3s2)OCO4)cc1 (configuration not stated) ?
BAZ2B inh: inconclusive; PLK1 PBD block: -7%; HP1b chromo inh: -11%; JMJD2A Tudor inh: inconclusive; G9a block: 56µM*; ALOX12 inh: inconclusive

How did Cc1cnc(N2C(=O)c3ccc([N+](=O)[O-])cc3C2=O)s1 do in these assays?
BAZ2B inh: -20%; PLK1 PBD block: -14%; HP1b chromo inh: -3%; JMJD2A Tudor inh: inconclusive; G9a block: 56µM*; ALOX12 inh: -24%

Results for Cc1cc(/C=C(\C#N)C(=O)O)c(C)n1CC1CCCO1 (configuration not stated) ?
BAZ2B inh: -31%; PLK1 PBD block: 3µM*; HP1b chromo inh: inconclusive; JMJD2A Tudor inh: 14µM*; G9a block: inconclusive; ALOX12 inh: -8%

How did CCOc1ccc(C(=S)N2CCOCC2)cc1OC do in these assays?
BAZ2B inh: -3%; PLK1 PBD block: inconclusive; HP1b chromo inh: -15%; JMJD2A Tudor inh: -8%; G9a block: inconclusive; ALOX12 inh: 30%

How did CCCC(=O)Nc1ccccc1NC(=O)c1cc(OC)c(OC)c(OC)c1 do in these assays?
BAZ2B inh: 4%; PLK1 PBD block: -1%; HP1b chromo inh: 37%; JMJD2A Tudor inh: -6%; G9a block: 89µM*; ALOX12 inh: 8%

Results for C[C@@H]1CCCCO[C@@H](CN(C)Cc2ccccc2)[C@@H](C)CN([C@H](C)CO)C(=O)c2cc(NC(=O)Nc3cccc4ccccc34)ccc2O1 ?
PLK1 PBD block: -9%; ALOX12 inh: inconclusive

What do the screens show for `CC1C(=O)N(Cc2cn(CCC3OCCO3)nn2)CCS(=O)(=O)N1Cc1ccc(-c2cccc(N(C)C)c2)cc1` (configuration not stated)?
PLK1 PBD block: -3%; ALOX12 inh: 7%

Results for CC1CN(C(=O)Nc2ccc(C(=O)NCCc3ccccc3)cc2)c2ccccc2S1 (configuration not stated) ?
BAZ2B inh: -13%; HP1b chromo inh: 14%; JMJD2A Tudor inh: -4%; G9a block: inconclusive; ALOX12 inh: -20%

Results for Cc1cc(N=Nc2c(O)c3ccccc3[nH]c2=O)ccc1N=Nc1ccc(C(=O)N(C)C)cc1 ?
BAZ2B inh: inconclusive; PLK1 PBD block: -1%; HP1b chromo inh: 13%; JMJD2A Tudor inh: inconclusive; G9a block: 79µM*; ALOX12 inh: 1%

Results for CCOC(=O)N/N=C\C=C\c1ccco1 ?
BAZ2B inh: -23%; PLK1 PBD block: -17%; HP1b chromo inh: 29%; JMJD2A Tudor inh: -16%; G9a block: inconclusive; ALOX12 inh: inconclusive

What do the screens show for `Cc1ccccc1-n1c(SCC(=O)NCC2CCCO2)nnc1-c1ccncc1` (configuration not stated)?
PLK1 PBD block: 3%; HP1b chromo inh: 24%; JMJD2A Tudor inh: 12%; ALOX12 inh: 11%

How did COC(=O)c1ccc(NS(=O)(=O)c2ccc3c(c2)n(C)c(=O)n3C)cc1 do in these assays?
BAZ2B inh: inconclusive; PLK1 PBD block: -2%; HP1b chromo inh: 7%; JMJD2A Tudor inh: -24%; G9a block: 1%; ALOX12 inh: -1%

Results for CC(C)N(CC(N)=O)c1ncnc2sc(-c3ccccc3)cc12 ?
BAZ2B inh: 3%; PLK1 PBD block: -13%; HP1b chromo inh: 14%; JMJD2A Tudor inh: -18%; G9a block: 36%; ALOX12 inh: inconclusive

Results for COc1ccc(NC(=O)CSc2nc3c(c(=O)n2-c2ccccc2OC)SCC3)cc1 ?
BAZ2B inh: -20%; PLK1 PBD block: -3%; HP1b chromo inh: -5%; JMJD2A Tudor inh: -28%; G9a block: inconclusive; ALOX12 inh: -26%

What do the screens show for `Cc1c(C(=O)Nc2nonc2-c2ccc(F)cc2)oc2ccc(F)cc12`?
BAZ2B inh: 14%; PLK1 PBD block: 30µM*; HP1b chromo inh: -3%[57 µM]; JMJD2A Tudor inh: inconclusive; G9a block: -5%; ALOX12 inh: 6%

How did Fc1c(F)c(F)c(CSc2nc3ccccc3[nH]2)c(F)c1F do in these assays?
BAZ2B inh: 14%; PLK1 PBD block: inconclusive; HP1b chromo inh: 49%; JMJD2A Tudor inh: -4%[57.1 µM]; G9a block: 4%[12.7 µM]; ALOX12 inh: 0%

Results for CC(C)n1nnnc1SCC(=O)N1CCN(C(=O)c2ccco2)CC1 ?
BAZ2B inh: -5%; PLK1 PBD block: -15%; HP1b chromo inh: 63%; JMJD2A Tudor inh: -9%; G9a block: -27%; ALOX12 inh: 7%

Results for Cc1nc2ccc(NC(=O)c3cccs3)cc2s1 ?
BAZ2B inh: 4%; PLK1 PBD block: -2%; HP1b chromo inh: 52%; JMJD2A Tudor inh: -8%; G9a block: 84%; ALOX12 inh: 447%

How did NNC(=S)NCCc1ccccc1 do in these assays?
BAZ2B inh: inconclusive; PLK1 PBD block: -28%; HP1b chromo inh: 2%; JMJD2A Tudor inh: inconclusive; G9a block: 12%[12.7 µM]; ALOX12 inh: inconclusive
